Results on 13 molecules are retold here after PubChem BioAssay (NCI).

The structures appear in SMILES notation. Compounds without any hit were thinned out: in the full panel of roughly 83,000, 20% have a hit.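 Step 1: grow cells in 96-well plates. Step 2: add test compound at a single concentration. Step 3: incubate 48 h. Step 4: record percent growth.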 Values without a mark were called inactive. Active and inactive are the calls of the source. Rule for the calls: active = growth percent below 10; inactive = the rest.

What all share (assay): NCI-60 one-dose screen, 48 h (100 = growth as untreated, 0 = no growth, -100 = all killed)
What all share (details): 10 µM unless noted

For experiment [1], the system named is HCT-15 colon.
Experiment [2] concerns HT29 colon.
In experiment [3] the test system is SNB-75 CNS.
In experiment [4] the test system is SNB-19 CNS.
Experiment [5] has as its system U251 CNS.
The subject of experiment [6] is PC-3 prostate.
In experiment [7] the test system is SK-MEL-5 melanoma.
In experiment [8] the test system is UACC-62 melanoma.
For experiment [9], the system named is LOX IMVI melanoma.
Experiment [10] deals with SK-MEL-28 melanoma.

As for `COc1cc2ncn3c(=O)c4c5c(sc4nc3c2cc1OC)CCCC5`, the growth in experiment [1] is 99.9%; in [2], 91.8%; in [3], 85.1%; in experiment [4], 93.2%; in experiment [5], 98.7%; in experiment [6], 87.6%. Besides, the growth in [7] was 102%; in [8], 93.4%; in experiment [9], 98.6%; in experiment [10] it was 106%.
For `N#CC1=C(c2ccc(Br)cc2)NC(SCC(=O)c2ccc(Br)cc2)NC1=O` (stereo not given), the growth in experiment [1] was 103%; in experiment [2], 105%; in [3] it was 98.7%; in experiment [4] it was 110%; in experiment [5], 108%; in [6], 92.4%. Further, the growth was 110% in experiment [7], 109% in experiment [8], 106% in experiment [9] and 111% in experiment [10].
As to `Cc1ccc2nc(NC(=O)CSc3nc(-c4ccccc4)c(C#N)c(=O)n3Cc3ccccc3)sc2c1`, the growth in experiment [1] is 96.6%; in experiment [2] it was 105%; in experiment [3] it was 63.5%; in [4], 78.3%; in [5], 87.8%; in experiment [6], 71.9%. Also, the growth in [7] was 83.1%; in [8], 53.5%; in [9], 83.1%; in experiment [10], 79.1%.
For `CCCCCCCCCCCCCCCCCCOc1ccc(CC(=O)OCC[N+]2(C)CCCC2)cc1`, the growth in [1] was 97.8%; in experiment [2], 98.6%; in experiment [3], 106%; in experiment [4], 90.8%; in experiment [5] it was 85.8%; in experiment [6], 99.9%. Further, the growth is 103% in experiment [7], 96.2% in [8], 42.5% in [9] and 106% in experiment [10].
As to `COc1ccc2c(c1)CCCN2c1c2ccccc2nc2ccccc12`, the growth in experiment [1] is 12.5%; in experiment [2] it was 8.43% (active); in experiment [3], 0.187% (active); in experiment [4], 34.6%; in experiment [5], 14.1%; in experiment [6], 15.9%. Also, the growth in experiment [7] was 2.04% (active); in experiment [8] it was 5.34% (active); in experiment [9], 12.2%; in [10], 47%.
Consider `O=C1OC(c2nc3ccccc3s2)=C/C1=C\c1ccc(O)cc1`, for which the growth in [1] was 111%; in experiment [2] it was 99.5%; in experiment [3] it was 92.7%; in experiment [4] it was 97.2%; in experiment [5], 107%; in [6] it was 88.8%. The growth in experiment [7] is 104%; in [8], 89.1%; in experiment [9] it was 94.3%; in [10], 107%.
With `O=S(=O)(O)c1ccc(N/N=C/c2ccccc2Cl)cc1`, the growth in [1] was 97%; in [2], 100%; in experiment [3], 94.6%; in experiment [4], 109%; in experiment [5], 99.5%; in experiment [6], 99.2%. In addition, the growth in experiment [7] was 103%; in [8], 111%; in experiment [9], 128%; in experiment [10], 111%.
Regarding `N#CC1=C(/N=C/c2ccccc2)Oc2c(ccc3ccccc23)C1c1ccccc1` (stereo not given), the growth was 16.6% in experiment [1]; 4.48% (active) in experiment [2]; 10.1% in [3]; 24.4% in experiment [4]; 16.9% in experiment [5]; 8.32% (active) in [6]. Besides, the growth is -3.14% (active) in experiment [7], 15.7% in [8], 23.9% in experiment [9] and 41.5% in experiment [10].
`O=C1N=c2cc3c(cc2=C/C1=C/c1sc(=S)n(CCc2ccc(O)cc2)c1O)OCCO3`: the growth is 9.98% (active) in experiment [1]; 21.2% in experiment [2]; 61.4% in experiment [3]; 22.9% in experiment [4]; 17.8% in experiment [5]; 41.4% in experiment [6]. For the same molecule, the growth in [7] was 83.3%; in [8], 20.7%; in experiment [9] it was 3.28% (active); in experiment [10], 38.7%.
`O=C(CSc1nnc(-c2ccc(NC(=O)c3cccnc3)cc2)o1)N[C@@H](Cc1ccc(O)cc1)C(=O)O`: the growth in experiment [1] was 113%; in [2], 106%; in experiment [3] it was 98.9%; in experiment [4], 96.7%; in [5], 103%; in experiment [6], 101%. Further, the growth in [7] is 100%; in experiment [8] it was 92.8%; in [9] it was 104%; in [10], 108%.
Consider `COC(=O)c1ccc(CSc2nnc(-c3c(C)nc4ccc(C)cn34)o2)cc1`, for which the growth in [1] was 104%; in experiment [2] it was 111%; in experiment [3], 85.9%; in [4] it was 94.2%; in [5], 99.2%; in [6], 106%. For the same molecule, the growth was 93.8% in experiment [7], 89.2% in experiment [8], 94.2% in experiment [9] and 103% in experiment [10].
On to `COc1ccc(OC)c(-c2c(C#N)c(-c3ccc(Cl)cc3)nc3c2c(-c2ccccc2)nn3-c2ccccc2)c1`, for which the growth in [1] was 105%; in experiment [2] it was 109%; in experiment [3], 85.1%; in experiment [4] it was 100%; in experiment [5], 98.7%; in [6] it was 92%. The growth in experiment [7] was 110%; in [8], 90.7%; in [9] it was 94.4%; in experiment [10], 105%.
Consider `COc1ccc(-c2ccc3c(c2)sc2nc(-c4ccc(F)cc4)cn23)cc1`, for which the growth in experiment [1] is 74.9%; in experiment [2] it was 82.8%; in [3], 98.9%; in [4] it was 103%; in experiment [5], 83.3%; in experiment [6], 81.7%. Further, the growth in experiment [7] was 33.1%; in experiment [8] it was 65%; in experiment [9] it was 102%; in [10], 105%.
